# Rows were chosen to be rich in hits. Some 17% of all compounds tested hit in one or more screens of this group.
# HT1080NT lethal = kills 2HG-producing HT-1080-NT fibrosarcoma cells; 1.6% of 360,000 active; AID 686970; Potency, µM (highest dose often 46.1 µM), hits mostly cytotoxic; HT-1080-NT fibrosarcoma viability, CellTiter-Glo ATP luminescence, 48 h;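 also: NT is the 2HG producing partner of a matched IDH1 knockdown line; nearly all actives have a fitted effect of over 55% in size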
#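 Read-out is CellTiter-Glo luminescence after 10 minutes at room temperature, following 48 hours' compound treatment of HT-1080-NT cells (750 cells/well, RPMI, 5% FBS, 37 degrees C).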
# HepG2 tox = HepG2 cytotoxicity, counter-screen for TGF-b inhibitors; HepG2 CAGA-GFP viability, ATP luminescence, 18 h; Potency, µM (series often up to 46.1 µM), most hits filed as cytotoxic; 0.76% of 410,000 active
#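 HepG2 CAGA-GFP cells (1000/well, DMEM with 1% FBS) received compound, then TGF-beta at 500 pg/mL final, and were incubated 18 hours at 37 degrees C. Viability was read by CellTiter-Glo luminescence. Media-only wells were set as complete cell-killing and DMSO as no toxicity.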
# HT1080 IDH1KD tx = HT-1080 IDH1 knockdown cell toxicity (counter line) | HT-1080 IDH1 knockdown viability, ATP luminescence, 48 h | Potency, µM (titrated, usually from 46.1 µM), most hits filed as cytotoxic | 2% of 360,000 active
#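 Luminescent ATP read-out (CellTiter-Glo, 10 min at room temperature) after 48 h compound exposure at 37 °C gave viability of IDH1-knockdown HT-1080 cells. Activity was normalised to DMSO and cell-free wells, then fitted as concentration-response curves.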
# TGFb inhibitor = inhibitors of TGF-b signaling. Potency, µM (top dose mostly 46.1 µM), most hits filed as inhibitors. 1.2% of 410,000 active. HepG2 CAGA-GFP TGF-b/SMAD3 reporter, GFP fluorescence, 18 h; TGF-beta stimulated, 500 pg/mL final; also: nearly all actives have a fitted effect of over 65% in size
#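 Smad-responsive CAGA-GFP expression was quantified in HEPG2 cells exposed to compounds and 500 pg/mL final TGF-beta for 18 h at 37 degrees C; unstimulated wells defined full inhibition.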
# DT40 TDP1 no CPT = qHTS for Inhibitors of human tyrosyl-DNA phosphodiesterase 1 (TDP1): qHTS in cells in absence of CPT; DT40 Tdp1-/- hTDP1 cells, no CPT, ATP luminescence, 48 h; Potency, µM (titrated, usually from 46.2 µM), most hits filed as inhibitors; 15% of 420,000 active; also: nearly all actives have a fitted effect of over 55% in size
#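 A cellular qHTS used chicken DT40 cells lacking endogenous Tdp1 but carrying stably transfected human TDP1. Compounds were applied without camptothecin, and cell growth kinetics were judged by ATP-dependent luminescence after ≥48 hr.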
# DT40 TDP1 CPT = growth inhibition of DT40 Tdp1-/-;hTDP1 cells with camptothecin (screen for TDP1 inhibitors); chicken DT40 Tdp1-/-;hTDP1 cells + 20 nM CPT, ATP luminescence, 48 h; 12% of 420,000 active; Potency, µM (doses to about 46.2 µM), most hits filed as inhibitors; also: nearly all actives have a fitted effect of over 55% in size
#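 Chicken DT40 Tdp1-/- cells complemented with human TDP1, 400 cells/well, exposed to compounds plus 20 nM camptothecin for at least 48 h at 37 C; viability read as ATP content by CellTiter-Glo luminescence.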
# A number is an active result; n = inactive; u = inconclusive; x = no result given; ! = a repeat was not active. Calls follow the shape of the dose curve; as a rule, active = well fitted curve in the direction sought with a large enough effect; inconclusive = small, poorly fitted or top-dose-only effect, or another doubt; inactive = no such curve, though single readings can be large; an effect the other way counts as inactive or inconclusive.
SMILES,HT1080NT lethal,HepG2 tox,HT1080 IDH1KD tx,TGFb inhibitor,DT40 TDP1 no CPT,DT40 TDP1 CPT
COC(=O)c1ccc(CSc2ccccc2NC(=S)Nc2cccc(SC)c2)o1,u,n,u,n,u,u
Cc1ccc(-c2nnc(NCc3ccccc3)c3ccccc23)cc1,n,n,n,n,u,u
CC1=C(C(=O)N(C)C)CC(CC(=O)NC2CCCCC2)C(=O)N1Cc1ccc(C(C)(C)C)cc1 (stereo unspecified),n,n,n,n,u,u
COc1ccc(CC(=O)Nc2cc(S(=O)(=O)N3CCCCC3)ccc2OC(C)C)cc1OC,n,n,n,n,21µM,u
Cc1ccc(C2=CC(=O)C[C@H](c3ccc(Cl)cc3)C2)cc1,n,n,n,u,u,23µM
CCOC(=O)Cn1nnnc1CN(Cc1ccccc1)Cc1cc2cc(CC)ccc2[nH]c1=O,n,n,n,u,u,21µM
CC(C)C[C@@H](CN1CCCC1CN1C(=S)NC[C@@H]1Cc1ccccc1)N1C[C@H](Cc2ccc(O)cc2)N(CC2CCCCC2)C1=S (stereo partly specified),u,x,u,x,18µM,u
COc1cccc(CNC(=O)C2(C)Oc3ccccc3NC2=O)c1 (stereo unspecified),n,n,n,n,n,n
COc1ccccc1C(=O)Nc1ccc2c(c1)nc(CN1CCCCC1)n2C,n,n,n,n,23µM!,u
CCCCCCN1CCN(C2CN(Cc3cn(Cc4cccc(Cl)c4)nn3)S(=O)(=O)C2)CC1 (stereo unspecified),u,x,n,x,u,18µM
CN(C)c1ccc(/C=N/N=C2/NC(=O)/C(=C/c3ccc([N+](=O)[O-])cc3)S2)cc1,n,n,n,n,16µM,u
CCOC(=O)C1(Cc2ccccc2C(F)(F)F)CCN(Cc2ccon2)CC1,n,n,n,n,15µM,u
Cc1ccc(NC(=S)NCCc2ccccc2)c(C)c1,n,n,n,n,u,u
CC(C)(C)C(=O)NCCc1nc(-c2ccccc2)no1,n,n,n,n,n,n
Clc1ccc(OCCCNCc2ccccc2)c2ccccc12,u,n,u,u,u,u
CC(C)N(C(=O)CSc1ncnc2sc(-c3ccccc3)cc12)C(C)C,n,n,n,n,15µM,u
O=C(Nc1ccc(F)cc1)c1oc2ccccc2c1NC(=O)C1CCCC1,n,n,u,n,18.4µM,u
CCC(NC(=O)c1cc(COc2c(F)cccc2F)on1)c1ccncc1 (stereo unspecified),n,n,n,n,u,u
CC(=O)c1ccc(OC(=O)/C=C/c2ccccc2)cc1,n,n,n,n,n,n
CC1CCC/C(=C\c2ccc(O)cc2)C1=O (stereo unspecified),n,n,n,u,n,n
Cc1ccc(/C=C/C(=O)Nc2ccccc2C(N)=O)cc1,n,n,n,n,u,20.6µM
c1ccc(C2Oc3ccccc3C3CC(c4cccs4)=NN32)cc1 (stereo unspecified),n,n,n,n,16.4µM,u
CC(C)=CCC(C)(C)C1OCCN1C(=O)Nc1ccccc1 (stereo unspecified),n,n,n,n,u,u
COc1ccc(CCNC(=S)Nc2ccc(C(C)C)cc2)cc1,n,n,n,16µM,18µM,u
O=C(c1ccccc1F)n1c2c(c3ccccc31)CCCC2,u,n,15µM,n,u,23µM
C(=N\Nc1nc2ccccc2[nH]1)/c1cccs1,n,n,n,n,u,u
Cc1ccc(C)c(NC(=O)CN(C)C(=O)c2ccc3[nH]c4c(c3c2)CC(C)CC4)c1 (stereo unspecified),u,n,u,u,u,u
CCOC(=O)c1sc(C)c2c1NC(c1ccc(N(C)C)cc1)NC2=O (stereo unspecified),n,n,n,n,u,u

# Source: PubChem BioAssay
